Her2 expr inh: lowers expression of human Her2 kinase. P04626. SKBR-3 HER2 protein level, AlphaScreen, 18-24 h; active compounds read low. 65,000 compounds, 0.69% hits. HER2 level % of control, % at 10 µM. AID 645;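 active = HER2 level under 5% of the carrier-only control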;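 also: 100% = DMSO carrier and 0% = 500 nM PU-H71 HSP90 inhibitor; lower value means stronger loss of Her2 protein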
Target sequence (P04626 whole entry, looked up): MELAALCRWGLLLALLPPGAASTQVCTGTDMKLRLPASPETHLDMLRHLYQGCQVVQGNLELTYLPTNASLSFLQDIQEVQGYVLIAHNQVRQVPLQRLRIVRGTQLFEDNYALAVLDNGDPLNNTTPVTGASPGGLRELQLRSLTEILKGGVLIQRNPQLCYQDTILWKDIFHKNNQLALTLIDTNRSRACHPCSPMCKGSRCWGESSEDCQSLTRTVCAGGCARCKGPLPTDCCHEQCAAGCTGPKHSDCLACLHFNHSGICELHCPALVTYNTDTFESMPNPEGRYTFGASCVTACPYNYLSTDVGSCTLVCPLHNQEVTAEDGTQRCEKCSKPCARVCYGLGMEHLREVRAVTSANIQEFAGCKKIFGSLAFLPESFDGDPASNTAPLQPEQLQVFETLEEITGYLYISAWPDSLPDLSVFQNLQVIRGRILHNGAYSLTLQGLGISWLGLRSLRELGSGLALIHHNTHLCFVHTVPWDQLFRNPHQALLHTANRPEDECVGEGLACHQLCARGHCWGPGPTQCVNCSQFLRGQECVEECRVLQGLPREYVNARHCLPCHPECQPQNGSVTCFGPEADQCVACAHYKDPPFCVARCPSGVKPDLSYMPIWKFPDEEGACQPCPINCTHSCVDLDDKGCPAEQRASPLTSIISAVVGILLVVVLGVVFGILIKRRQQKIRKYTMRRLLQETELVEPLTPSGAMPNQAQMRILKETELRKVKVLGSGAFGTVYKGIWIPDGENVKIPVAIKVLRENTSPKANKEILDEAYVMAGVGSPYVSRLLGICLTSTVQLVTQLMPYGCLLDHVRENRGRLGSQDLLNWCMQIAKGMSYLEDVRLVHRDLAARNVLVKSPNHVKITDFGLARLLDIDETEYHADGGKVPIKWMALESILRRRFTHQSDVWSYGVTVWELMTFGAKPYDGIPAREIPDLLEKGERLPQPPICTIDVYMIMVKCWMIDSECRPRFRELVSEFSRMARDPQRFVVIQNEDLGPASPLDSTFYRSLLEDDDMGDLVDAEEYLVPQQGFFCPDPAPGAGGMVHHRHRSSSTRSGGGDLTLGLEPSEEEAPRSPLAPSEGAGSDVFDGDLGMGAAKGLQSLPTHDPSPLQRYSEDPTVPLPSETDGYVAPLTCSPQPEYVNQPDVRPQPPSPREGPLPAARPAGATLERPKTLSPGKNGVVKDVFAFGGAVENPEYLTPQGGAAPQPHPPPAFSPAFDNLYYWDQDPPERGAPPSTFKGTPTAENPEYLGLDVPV
Jurkat viability: cytotoxicity toward Jurkat cells | AID 463 | inhibition, % at 4 µM | Jurkat E6.1 viability, ATP luminescence, 48 h | 56,000 compounds, 1.2% hits;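 active = inhibition above the mean inhibition of all tested compounds plus 3 SD, cut at about 28% in these data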
SKBR3 24h inh: SK-BR-3 proliferation inhibitors; SK-BR-3 viability, CellTiter-Glo ATP luminescence, 24 h; active compounds read low; viability, % at 10 µM; 41,000 compounds, 0.47% hits; AID 847;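 active = viability at or below the median of all test compounds minus 3 SD, in both replicates if run twice, cut at about 45% in these data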;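 also: 100% = median untreated cell wells and 0% = median positive control drug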
* = called active by the depositor; nt = no result shown. Hits are enriched below; roughly 2% of the tested compounds scored in any of these assays.

SMILES | Her2 expr inh | Jurkat viability | SKBR3 24h inh
COc1cccc(C(=O)Nc2ncc3c(n2)CC(c2ccc(OC)cc2OC)CC3=O)c1 (configuration not stated) | 75 | 43* | 83
C=C(C)COc1ccc(-c2n[nH]c(C)c2Oc2ccccc2OC)c(O)c1 | -6.3* | -2 | 97
O=C(CCn1[nH]c(=O)c2ccccc2c1=O)OC1CCCCC1 | -24* | -7 | 82
Cc1nn(C)c(C)c1Sc1ccc(Br)cc1 | -9.0* | 5 | 56
CCCOC(=O)CN1C(=O)c2ccccc2C1=O | 92 | 5 | 91
COc1ccc(N2CCn3c2nc2c3c(=O)n(CCCc3ccccc3)c(=O)n2C)c(OC)c1 | 75 | 50* | nt
O=C(O)c1ccc2c3c(ncnc13)-c1ccccc1C2=O | -16* | 6 | 44*
CCOC(=O)COc1cccc2c(=O)n(CC(=O)N3CCc4ccccc43)ccc12 | 79 | 2 | nt
Cc1ccccc1-n1nc2c(c1NC(=O)c1cc3ccccc3oc1=O)CS(=O)(=O)C2 | 1.1* | nt | nt
Nc1nc(C2CCCN2S(=O)(=O)c2ccc(Cl)cc2)cs1 (configuration not stated) | 97 | 9 | nt
COc1ccc(Nc2ncc3c(n2)CC(c2ccccc2)CC3=O)cc1 (configuration not stated) | 78 | 9 | 75
COc1ccc(N2CCn3c2nc2c3c(=O)n(CCc3ccccc3)c(=O)n2C)c(OC)c1 | 75 | 5 | 77
O=C(O)c1ccc2nc(C(F)(F)F)[nH]c2c1 | 86 | -9 | 105
COc1ccc(C(=O)N2CCN(S(=O)(=O)c3ccccc3)CC2)c(OC)c1 | 81 | -10 | 79
O=C(CCn1ccc2ccccc21)Nc1ccc(N2CCOCC2)cc1 | 98 | 7 | nt
COC(=O)c1sc(NC(=O)C2CCCCC2C(=O)O)c(C(=O)OC)c1C (configuration not stated) | 90 | -2 | 92
COCCNC(=O)c1ccc2c(c1)nc(C)n2-c1cc(OC)c(OC)c(OC)c1 | 132 | -2 | 87
C=CCn1c(SCn2nnc3ccccc3c2=O)nnc1C1CCCCC1 | 86 | -2 | nt
Cc1cc2c(cc(C(=O)OCC(=O)NCc3cccs3)n2C(C)C)o1 | 56 | 64* | 99
On1onc2c3cc(-c4ccccc4)nc3ccc21 | 41 | 98* | nt
Cc1nn(-c2ccccc2)c(Cl)c1C(=O)Nc1nnc(C2CCCC2)s1 | 70 | 3 | 82
Cc1ccc(C)c(N2CCN(C(=O)c3cc(S(=O)(=O)N4CCOCC4)ccc3F)CC2)c1 | 82 | 3 | nt
C=C(C)COc1ccc(-c2[nH]ncc2-c2ccc(OC)c(OC)c2)c(O)c1 | 16 | 65* | 121
Cc1nc(N2CCN(C(=O)c3ccc(Cl)cc3)CC2)c(C#N)c2c1COC(C)(C)C2 | 112 | nt | 91
Cc1ccc(OCn2c(=O)sc3ccccc32)cc1 | 88 | -8 | nt
SMILES | Her2 expr inh | Jurkat viability | SKBR3 24h inh
CCOc1ccc2nc(NC(=O)c3ccoc3C)sc2c1 | 92 | 42* | 75
O=C(O)c1ccccc1C(=O)N1CCN(c2cccc(Cl)c2)CC1 | 106 | -11 | 102
O=C(CC1Oc2ccccc2NC1=O)NCc1ccccc1 (configuration not stated) | 91 | 4 | nt
CCOC(=O)c1[nH]c2c(c1C)C(=O)CC(c1ccc(OC)c(OC)c1)C2 (configuration not stated) | 88 | nt | nt
Cc1c(N=Cc2ccc(-c3ccc(Cl)cc3)o2)c(=O)n(-c2ccccc2)n1C | 89 | -1 | 97
Cn1c(=O)c2c(ncn2CC(=O)N2CCN(c3ccc(F)cc3)CC2)n(C)c1=O | 119 | -4 | 106
Cc1cc(C(=O)Nc2sc3c(c2C#N)CCC(C(C)(C)C)C3)no1 (configuration not stated) | 85 | 1 | 84
COc1ccc(OC)c(NC(=O)C2CC(C)=C(C)CC2C(=O)O)c1 (configuration not stated) | 74 | -5 | nt
C=CCOc1nc(N(C)C)nc(N(C)C)n1 | 99 | -12 | 102
CCn1c(=O)c(C2=NS(=O)(=O)c3ccccc3N2)c(O)c2ccccc21 | 56 | -2 | 83
CCOC(=O)c1ccc(CNC(=O)c2cc(C(C)(C)C)oc2C)o1 | 105 | 2 | 104
CCN(CC)C(=O)C1CC(=O)N(c2ccc(F)c(Cl)c2)C1 (configuration not stated) | 75 | 5 | nt
CCOc1cc(C(=O)NCCOC)ccc1OC | -8.0* | 3 | 114
Cc1cc(C(=O)NCc2cccs2)c(C)o1 | 89 | -5 | 97
CCc1nnc(NC(=O)c2ccc(S(=O)(=O)N(CC)CC)cc2)s1 | 110 | 1 | nt
C1CCC(c2nn3c(-c4n[nH]c5c4CCC5)nnc3s2)CC1 | 91 | 6 | 84
N#Cc1nc(N2CCCC2)nc(N2CCCC2)n1 | 53 | 22 | 115
COc1ccc(C(=O)N2CCN(c3cccc(Cl)c3)CC2)c(OC)c1 | 40 | 56* | nt
O=C(c1cc(-c2ccccc2)nc2ccccc12)N1CCN(c2ccccn2)CC1 | 102 | -4 | 85
CCN(CC)c1ccc2c(c1)OC(N)=C(C#N)C2c1cccnc1 (configuration not stated) | 59 | 97* | 93
Cc1c(CCC#N)c(N2CCN(C3CCCCC3)CC2)n2c(nc3ccccc32)c1C#N | -16* | nt | 6.0*
O=C(NCc1ccco1)N1c2ccccc2Sc2ccccc21 | 152 | nt | 81
CC(C)(C)n1ncc2c(=O)n(CC(=O)NCc3ccc(F)cc3)cnc21 | 86 | 54* | nt
Cc1cc2oc(=O)cc(COC(=O)c3cccc(N(C)C)c3)c2cc1C | 98 | -2 | nt
CCCCN(CCCC)S(=O)(=O)c1ccc(C(=O)Nc2nnc(COC)o2)cc1 | -17* | 18 | 56
SMILES | Her2 expr inh | Jurkat viability | SKBR3 24h inh
O=C(Nc1cccc(C(=O)N2CCOCC2)c1)NC1CCCCC1 | -22* | -8 | 92
COCCNC(=O)c1ccccc1NC(=O)c1ccc(OC)c(OC)c1 | 183 | 14 | 81
Oc1cc(Cc2ccccc2)cnc1CN1CCCCC1 | 117 | -3 | 100
COc1ccc(C2C3=C(Nc4ncnn42)c2ccccc2CCC3)cc1 (configuration not stated) | 70 | nt | 69
Cc1ccc2nc(Nc3ccccc3)c(/C=N/O)c(=O)n2c1 | -25* | 0 | nt
O=c1nc(-c2ccccc2)cc(-c2ccccc2)[nH]1 | 84 | -2 | nt
CCOC(=O)c1nc(S(C)(=O)=O)ncc1Cl | 44 | 100* | nt
CCOC(=O)c1cccc(NC(=O)CN(c2ccc(C)cc2)S(=O)(=O)c2c(C)n[nH]c2C)c1 | 109 | 1 | 75
CCc1nc(SCC(=O)Nc2cccc(C(F)(F)F)c2)c2c(=O)n(C)c(=O)n(C)c2n1 | 66 | -3 | nt
Cc1cccn2c(=O)c3cc(C(=O)N4CCN(c5ccccc5)CC4)n(C)c3nc12 | 89 | -4 | 82
COc1ccccc1N1CCN(C(=O)C2c3ccccc3Oc3ccccc32)CC1 | 33 | 70* | 79
CCOC(=O)c1c(NC(=O)CSc2n[nH]c(N)n2)sc(CC)c1C | -33* | -3 | nt
CCC(=O)Nc1nc2ccccc2n1Cc1ccc(C)cc1 | 100 | 76* | nt
CCOc1ccc(S(=O)(=O)N2CCN(c3ccccc3)CC2)c2cccnc12 | 126 | 0 | 42*
CCOC(=O)c1c(NC(=O)CSc2nnnn2CC)sc(C)c1C | 14 | -1 | 94
O=C(NCc1nc2ccccc2[nH]1)c1cc2ccccc2oc1=O | 115 | -3 | nt

Bioassay records: PubChem, several laboratories
